Only some compounds are listed: those with a hit (about 1.5% of all), similar ones and a draw of the others.
VCAM1 TNFa inh = reduces TNF alpha induced VCAM1 expression in HUVEC; HUVEC TNFa-induced VCAM-1 immunofluorescence, high-content imaging; inhibition, % at 2 µM; actives 0.48% (n = 95,000); AID 802;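 active = inhibition above the batch mean plus 3 SD, with images confirmed as a hit by eye, cut at about 37% in these data; inconclusive = inhibition above that limit but hit not confirmed in images; inactive = inhibition not above that limit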
MRP1 act = activators of MRP-1. H69AR cells + doxorubicin, viability rescue, CellTiter-Glo. viability increase, % at 10 µM. actives 0.61% (n = 140,000). AID 799;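 active = viability gain under doxorubicin at or above a set limit, the compound median plus 3 SD, cut at about 4.7% in these data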;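 note: MRP-1 overexpressing cells given doxorubicin 25 µM after compound pretreatment; 18-22 h compound pretreatment then 72 h with doxorubicin before readout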
F-actin modifier = alters cytoskeleton assembly in HUVEC cells; HUVEC TNFa F-actin phalloidin imaging, high content; inhibition, % at 2 µM; actives 0.18% (n = 91,000);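 active = inhibition above the batch mean plus 3 SD and confirmed as a hit by visual image inspection, cut at about 30% in these data, passing the limit was not always enough; inconclusive = above the inhibition threshold but rejected on visual inspection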
E-sel TNF inh = blocks E-selectin expression induced by TNF alpha; HUVEC TNFa-induced E-selectin immunofluorescence, high content; inhibition, % at 2 µM; actives 0.71% (n = 120,000);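 active = inhibition above the batch mean plus 3 SD, and confirmed as a hit on visual image review, cut at about 43% in these data; inconclusive = passes the inhibition cutoff but fails visual image review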
MRP resist rev = MRP-mediated drug resistance reversal | H69AR cells + 2 uM doxorubicin, CellTiter-Glo, 72 h | differential viability (reversal), % at 10 µM | actives 0.04% (n = 85,000) | AID 602;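 active = viability drop by adding the cancer drug above about 55%, with treated viability meeting a 40% cutoff, limit read from the data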;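 note: larger differential means the compound sensitizes cells more to doxorubicin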
Hits are given with their value; 0 = inactive; ? = inconclusive; - = no result shown.

SMILES | VCAM1 TNFa inh | MRP1 act | F-actin modifier | E-sel TNF inh | MRP resist rev
COc1ccc(-n2c(SCC(=O)NCC3CCCO3)nc3ccccc32)cc1 (stereo not given) | 0 | 0 | 0 | 0 | 0
Clc1ccccc1CSc1snnc1-c1ccccc1 | 0 | 0 | 0 | 0 | -
CCSc1nc2ccccc2n1C(=O)/C=C\c1ccc(OC)c(OC)c1 | 94 | 0 | 0 | 0 | -
CCc1nn2c(N)c(/C=C3\C=Nc4ccccc43)c(=O)nc2s1 | - | 8.2 | - | - | -
CC(=O)N(CC(C)(C)CC=C(C)C)c1ccccc1 | - | 0 | - | 0 | 0
C=CCN1C(=O)/C(=C2/Sc3ccccc3N2CCCS(=O)(=O)O)SC1=S | 0 | 0 | 65 | 0 | 0
COc1ccc(N2CCN(C(=O)c3c(C)nn(-c4ccccc4)c3C)CC2)cc1 | - | 0 | - | 0 | -
O=C(CC1SC(=O)N(Cc2ccc(Cl)cc2)C1=O)Nc1nccs1 (stereo not given) | - | 12 | - | - | -
O=C(Cn1nnc(-c2ccc(Cl)cc2)n1)NC1CCN(Cc2ccccc2)CC1 | 0 | 0 | 0 | 100 | 0
O=C(Nc1ccc(C2CC2(Cl)Cl)cc1)c1ccccc1Br (stereo not given) | - | 11 | - | - | -
CN(C)CCNC(=O)/C(=C/c1ccc(-c2ccc(Cl)cc2Cl)o1)NC(=O)c1ccccc1 | - | 0 | - | - | -
CCC(C)c1ccccc1OCCCCN1CCCC1 (stereo not given) | - | 0 | - | 64 | -
Cc1nc(/N=C(\N)NC(=O)c2ccccc2)nc2ccccc12 | 0 | 0 | 0 | 0 | -
COC(=O)c1cscc1NC(C)=O | 0 | 0 | 30 | 0 | -
COc1ccc(OC)c(NC(=O)c2cccc(S(=O)(=O)N(Cc3ccccc3)c3ccccc3OC)c2)c1 | - | 0 | - | - | -
COCCN1C(=O)N(c2cccc(C)c2)C(=O)C1CC(=O)Nc1ccc(F)cc1 (stereo not given) | 0 | 0 | 0 | 80 | 0
CC(C)N(Cc1cc2ccccc2[nH]c1=O)C(=O)C(C)(C)C | 0 | 9.3 | 0 | 0 | 0
CCN1/C(=C/C=C/c2oc3ccc(-c4ccccc4)cc3[n+]2CC)Oc2ccc(-c3ccccc3)cc21 | - | - | - | 0 | -
O=C(NCc1ccccn1)c1cc(-c2ccc(-c3ccccc3)cc2)nc2ccccc12 | - | 5.5 | - | - | -
O=C(N/C(=C/c1cn(-c2ccccc2)nc1-c1ccccc1)C(=O)N1CCOCC1)c1ccc(Cl)cc1Cl | - | 0 | - | 0 | -
Cc1ccc(S(=O)(=O)N2CCN(CC(=O)N/N=C\C(Cl)=C\c3ccccc3)CC2)cc1 | - | 0 | - | - | -
O=C(COC(=O)CCc1ccc(S(=O)(=O)N2CCOCC2)cc1)NC1CCCCCC1 | - | 0 | - | - | -
CCOC(=O)c1ccc(NC(=O)C2CCN(C(=O)c3ccc(OC)c(OC)c3)CC2)cc1 | 0 | 11 | 0 | 0 | 0

Compound activity: PubChem BioAssay, several laboratories
